Sampled rows, rich in hits. Any-hit rate of the full collection: about 3.7%.
A549 tox-1 – Nrf2 qHTS screen for inhibitors: counterscreen for cytotoxicity; A549 ARE-Fluc cells, CellTiter-Fluor viability, 18-24 h; Potency, µM (doses to about 46 µM), hits mostly inhibitors; 0.16% of 390,000 active; AID 504648, 2011
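A549 ARE-Fluc cells in 5% FBS OPTI-MEM, 5000 cells/well, rested 2 h then exposed to compounds in concentration-response for 18-24 h at 37 °C. Viability by CellTiter-Fluor fluorescence (Ex 405/Em 525) after 30 min; luciferase luminescence (BugLite, 15 min, RT) read afterwards.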
p53 reactivator – qHTS assay for re-activators of p53 using a Luc reporter; 0.063% of 320,000 active; Potency, µM (titrated, usually from 92.2 µM), hits mostly activators; H1299 p53-A138V BP100-luciferase reporter, luminescence, 24 h; also: nearly all actives have a fitted effect of over 45% in size
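p53-null H1299 cells stably carrying temperature-sensitive p53-A138V and a BP100-luciferase reporter were pinned with compounds (4-point, 1:5 series) and held 24 hrs at 37 deg C. Luminescence was read 10 min after detection reagent.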
miR-21 act – qHTS Assay for Modulators of miRNAs and/orActivators of miR-21; AID 2288, 2010; Potency, µM (highest dose often 38.3 µM), usual class: activators; 340,000 tested, under 10 active; HeLa miR-21 FLuc reporter, luciferase, 48 h;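 also: miR-21 action dims this reporter so a rising signal means less miR-21 action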
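HeLa cells endogenously expressing miR-21, stably carrying CMV-driven firefly luciferase with a downstream miR-21 binding site, 2000 cells/well. Titrations up to approximately 40 uM, 48 hours; luciferase luminescence read.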
Nrf2 ARE act – qHTS of Nrf2 Activators. AREc32 ARE-luciferase reporter (MCF7-derived line), luminescence, 24 h. Potency, µM (doses to about 46.1 µM), usual class: activators. 0.31% of 410,000 active; also: nearly all actives have a fitted effect of over 65% in size
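Steps: seed AREc32_Fluc cells (1000/well, 5% FBS OPTI-MEM); incubate overnight at 37 deg C; add 23 nL compound; incubate 24 hr; add Steady-Glo; hold 30 min RT; read luminescence.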
ClpP mod – qHTS Assay for Activators of ClpP | Potency, µM (top dose mostly 57.5 µM) | ATP-dependent Clp protease proteolytic subunit (Bacillus subtilis (strain 168)), P80244 | purified B. subtilis ClpP, FRET peptide cleavage, 20 min | 1.9% of 340,000 active; active = well fitted falling curve with a large enough effect; inconclusive = small, poorly fitted or top-dose-only effect; inactive = no such curve, though single readings can be large or run the other way; also: the source files actives as falling curves though it sought activators and does not explain the sign; nearly all actives have a fitted effect of over 65% in size
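Buffer: 100 mM Tris/HCl pH8, 100 mM KCl, 0.05% low protease BSA, 2.5% glycerol, 0.01% Tween-20. ClpP 10 microg/mL final; 20 min RT; delta FRET normalized to ADEP and DMSO controls.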
Nrf2 inh – Nrf2 qHTS screen for inhibitors | A549 ARE-Fluc reporter, luciferase luminescence, 18-24 h | Potency, µM (top dose mostly 46 µM), actives largely listed as inhibitors | 2.1% of 360,000 active | AID 504444, 2011; also: nearly all actives have a fitted effect of over 60% in size
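Cells were seeded and rested 2 h, then exposed to compounds for 18-24 h. CellTiter-Fluor was read first as a viability measure. BugLite was added 15 min before the final luminescent read of ARE-luciferase activity in A549 cells.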
FLuc enzyme inh – Nrf2 qHTS screen for inhibitors: Purified Fluc Biochemical Counterscreen for Hit Validation | shares compounds with Nrf2 inh | AID 720522, 2013 | purified firefly luciferase, luminescence inhibition | 4% of 1,400 active | Potency, µM (top dose mostly 57.5 µM), usual class: inhibitors; also: nearly all actives have a fitted effect of over 65% in size
A549 tox-2 – Nrf2 qHTS screen for inhibitors: A549 ARE-Fluc Cytotoxicity Counterscreen for Hit Validation; shares compounds with Nrf2 inh; A549 ARE-Fluc cells, cytotoxicity counterscreen; Potency, µM (top dose mostly 46.1 µM), most hits filed as inhibitors; 2% of 1,400 active;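 also: cells exposed to compounds for 18 to 24 hours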
ARE-Fluc inh – Nrf2 qHTS screen for inhibitors: Nrf2 A549 ARE-Fluc Confirmation Assay for Hit Validation | shares compounds with Nrf2 inh | A549 ARE-firefly luciferase reporter, luminescence | Potency, µM (series often up to 46.1 µM), usual class: inhibitors | 74% of 1,400 active | AID 720524, 2013; also: nearly all actives have a fitted effect of over 65% in size
Large screens that a line does not name were inactive (follow-up assays come after a bar, where shown). Unless noted, calls follow the shape of the dose curve; as a rule, active = well fitted curve in the direction sought with a large enough effect; inconclusive = small, poorly fitted or top-dose-only effect, or another doubt; inactive = no such curve, though single readings can be large; an effect the other way counts as inactive or inconclusive.

Cc1ccc(S(=O)(=O)N2C[C@@H]3CCCC[C@@H]3[C@@H](C)[C@H]2c2cn(Cc3ccccc3)c3ncccc23)cc1	p53 reactivator inconclusive, Nrf2 inh 5.2µM (no result: miR-21 act) | FLuc enzyme inh inactive | A549 tox-2 inactive | ARE-Fluc inh 5.2µM
COc1ccc(-c2nc(CSCC(=O)N3CCN(c4ccccc4)CC3)c(C)o2)cc1	A549 tox-1 inconclusive, miR-21 act inconclusive, Nrf2 inh 2.6µM (no result: p53 reactivator) | FLuc enzyme inh inactive | A549 tox-2 inactive | ARE-Fluc inh inconclusive
Cc1cc(N2CCOCC2)n2ncc(-c3ccc(Cl)cc3)c2n1	p53 reactivator inconclusive, Nrf2 inh inconclusive (no result: ClpP mod)
Cc1cc(C)c2nccc(/C=C/c3ccc(N(C)C)cc3)c2c1	none (no result: A549 tox-1, p53 reactivator, miR-21 act, Nrf2 ARE act, Nrf2 inh)
CSc1cccc(NS(=O)(=O)c2ccc(C(C)=O)cc2)c1	Nrf2 inh 4.6µM (not shown: ClpP mod) | FLuc enzyme inh inactive | A549 tox-2 inactive
Cc1cccn2c(=O)c(/C=C(\C#N)C(=O)NC3CCS(=O)(=O)C3)c(N3CCC(C)CC3)nc12 (stereo not given)	ClpP mod inconclusive
Cc1cccc(Cl)c1NC(=O)N1CCCN(c2nc3ccc(Cl)cc3s2)CC1	A549 tox-1 inconclusive, Nrf2 inh 9.2µM | FLuc enzyme inh inactive | A549 tox-2 inactive | ARE-Fluc inh 9.2µM
CC(=O)c1cccc(NS(=O)(=O)c2ccc(NC(=O)N3CCCCC3)cc2)c1	Nrf2 inh 8.2µM | FLuc enzyme inh inactive | A549 tox-2 inactive | ARE-Fluc inh 15µM
CCn1c(SCC(=O)Nc2cccc(OC)c2)nc2ccccc2c1=O	Nrf2 inh 8.2µM | FLuc enzyme inh inactive | A549 tox-2 inactive | ARE-Fluc inh inactive
Fc1ccc(Sc2nc(-c3ccccc3)nnc2C(F)(F)F)cc1	none
CC(=O)OCC(=O)C1(O)CCC2C3CCC4=CC(=O)CCC4(C)C3(F)C(O)CC21C (stereo not given)	Nrf2 inh 0.037µM (no result: p53 reactivator, miR-21 act) | FLuc enzyme inh inactive | A549 tox-2 inactive | ARE-Fluc inh 0.021µM
O=C(/C=C/c1ccc(F)cc1)Nc1nc2n(n1)C(c1ccc(Cl)cc1)C=C(c1ccccc1)N2 (stereo not given)	none (no result: p53 reactivator)
COc1ccc(Cl)cc1NC(=O)CN(C)S(=O)(=O)c1ccc2c(c1)CCCN2C(C)=O	none (no result: p53 reactivator, Nrf2 inh)
COc1ccc(NC(=O)CN2C(=O)CC(c3ccc(C)c(C)c3)=Nc3ccccc32)cc1OC	none (no result: p53 reactivator)
CCN1CCN(C(=O)Cn2ncc3c4ccccc4n(Cc4ccccc4F)c3c2=O)CC1	none (no result: p53 reactivator)
Clc1ccccc1C1Nc2cccc3cccc(c23)N1	Nrf2 ARE act inconclusive
COc1cc(C(=O)Nc2sc3c(c2C(=O)O)CCC(C)C3)cc(OC)c1OC (stereo not given)	Nrf2 inh 5.2µM (no result: ClpP mod) | FLuc enzyme inh inactive | A549 tox-2 inactive | ARE-Fluc inh 7.3µM
COc1cc(C2CC(=O)c3c([nH]c(C(=O)OC4CCCC4)c3C)C2)cc(OC)c1OC (stereo not given)	A549 tox-1 inconclusive, miR-21 act inconclusive, Nrf2 inh 5.8µM (no result: p53 reactivator) | FLuc enzyme inh inactive | A549 tox-2 inconclusive | ARE-Fluc inh 12µM
CCCSc1ncnc2c1c(-c1ccccc1)cn2-c1ccccc1OC	none (no result: p53 reactivator)
COc1cccc(-c2csc(N3CCN(C(=S)Nc4ccccc4)CC3)n2)c1	none
COc1ccc2ccc3cccc[n+]3c2c1	Nrf2 inh 4.6µM (no result: p53 reactivator, miR-21 act) | FLuc enzyme inh inactive | A549 tox-2 inactive | ARE-Fluc inh 23µM
Cc1ccc(S(=O)(=O)N2C[C@@H]3CCCC[C@@H]3[C@@H](C)[C@H]2c2cn(Cc3ccccc3)c3ccccc23)cc1	Nrf2 inh 1.8µM (no result: miR-21 act) | FLuc enzyme inh inactive | A549 tox-2 inactive | ARE-Fluc inh 2.9µM
O=C(NCc1cc(Cl)cc(Cl)c1)c1ccc2nc(COCCO)[nH]c2c1	none (no result: A549 tox-1, p53 reactivator, miR-21 act, Nrf2 inh)
CC(=O)OCC(=O)C1(O)CCC2C3CCC4=CC(=O)CCC4(C)C3(Cl)C(O)CC21C (stereo not given)	Nrf2 inh 1.2µM (no result: p53 reactivator, miR-21 act, ClpP mod) | FLuc enzyme inh inactive | A549 tox-2 inactive | ARE-Fluc inh 0.52µM
CCCCn1c(SCC(=O)Nc2nnc(C(C)C)s2)nc2c1c(=O)n(C)c(=O)n2C	A549 tox-1 inconclusive, Nrf2 inh 7.3µM | FLuc enzyme inh inactive | A549 tox-2 inactive | ARE-Fluc inh 16µM
COC(=O)c1[nH]c2c(c1C)C(=O)CC(c1cc(OC)c(OC)c(OC)c1)C2 (stereo not given)	Nrf2 inh 9.2µM | FLuc enzyme inh inactive | A549 tox-2 inactive | ARE-Fluc inh inconclusive
